Assay results as given in PubChem BioAssay.

Experiments:
[1] = tested on: Botulinum neurotoxin type F light chain protease (Clostridium botulinum); test: Botulinum neurotoxin type F light chain protease inhibition, multiplex microsphere flow cytometry, validation set (AID 588459); settings: multiplex microsphere protease substrate cleavage assay, at 10 µM, stronger effect = higher value
[2] = target: Botulinum neurotoxin type A (Clostridium botulinum) (UniProt P0DPI0); test: BoNT/A light chain protease inhibitors, biochemical, multiplex microsphere flow cytometry, validation set (AID 588460); settings: at 10 µM, stronger effect = higher value
[3] = target: Lethal factor (Bacillus anthracis) (UniProt P15917); test: Lethal factor protease inhibitors, Bacillus anthracis, multiplex microsphere cleavage assay, validation set (AID 588461); settings: flow cytometry, at 10 µM, stronger effect = higher value

Measured: inhibition

Sequence of Lethal factor (Bacillus anthracis) (P15917 whole entry, looked up): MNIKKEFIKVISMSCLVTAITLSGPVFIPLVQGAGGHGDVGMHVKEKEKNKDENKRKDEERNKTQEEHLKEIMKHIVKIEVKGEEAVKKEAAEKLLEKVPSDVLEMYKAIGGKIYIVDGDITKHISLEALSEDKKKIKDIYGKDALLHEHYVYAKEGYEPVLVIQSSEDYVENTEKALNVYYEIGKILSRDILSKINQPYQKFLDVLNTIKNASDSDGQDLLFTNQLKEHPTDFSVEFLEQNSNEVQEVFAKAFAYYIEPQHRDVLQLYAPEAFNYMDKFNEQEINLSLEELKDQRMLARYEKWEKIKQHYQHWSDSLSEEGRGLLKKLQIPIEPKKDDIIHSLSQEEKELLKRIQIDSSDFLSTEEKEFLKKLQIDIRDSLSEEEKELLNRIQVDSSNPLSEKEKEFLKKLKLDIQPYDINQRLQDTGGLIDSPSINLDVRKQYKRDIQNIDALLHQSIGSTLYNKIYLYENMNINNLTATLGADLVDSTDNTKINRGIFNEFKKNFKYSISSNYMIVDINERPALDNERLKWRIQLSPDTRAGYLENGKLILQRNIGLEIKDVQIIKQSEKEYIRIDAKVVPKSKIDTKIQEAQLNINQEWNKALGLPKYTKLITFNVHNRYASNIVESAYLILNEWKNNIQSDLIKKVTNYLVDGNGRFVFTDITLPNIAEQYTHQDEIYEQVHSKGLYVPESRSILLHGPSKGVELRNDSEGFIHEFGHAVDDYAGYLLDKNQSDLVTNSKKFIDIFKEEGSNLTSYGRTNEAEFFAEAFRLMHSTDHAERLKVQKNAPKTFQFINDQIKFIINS
Sequence of Botulinum neurotoxin type A (Clostridium botulinum) (P0DPI0 whole entry, looked up): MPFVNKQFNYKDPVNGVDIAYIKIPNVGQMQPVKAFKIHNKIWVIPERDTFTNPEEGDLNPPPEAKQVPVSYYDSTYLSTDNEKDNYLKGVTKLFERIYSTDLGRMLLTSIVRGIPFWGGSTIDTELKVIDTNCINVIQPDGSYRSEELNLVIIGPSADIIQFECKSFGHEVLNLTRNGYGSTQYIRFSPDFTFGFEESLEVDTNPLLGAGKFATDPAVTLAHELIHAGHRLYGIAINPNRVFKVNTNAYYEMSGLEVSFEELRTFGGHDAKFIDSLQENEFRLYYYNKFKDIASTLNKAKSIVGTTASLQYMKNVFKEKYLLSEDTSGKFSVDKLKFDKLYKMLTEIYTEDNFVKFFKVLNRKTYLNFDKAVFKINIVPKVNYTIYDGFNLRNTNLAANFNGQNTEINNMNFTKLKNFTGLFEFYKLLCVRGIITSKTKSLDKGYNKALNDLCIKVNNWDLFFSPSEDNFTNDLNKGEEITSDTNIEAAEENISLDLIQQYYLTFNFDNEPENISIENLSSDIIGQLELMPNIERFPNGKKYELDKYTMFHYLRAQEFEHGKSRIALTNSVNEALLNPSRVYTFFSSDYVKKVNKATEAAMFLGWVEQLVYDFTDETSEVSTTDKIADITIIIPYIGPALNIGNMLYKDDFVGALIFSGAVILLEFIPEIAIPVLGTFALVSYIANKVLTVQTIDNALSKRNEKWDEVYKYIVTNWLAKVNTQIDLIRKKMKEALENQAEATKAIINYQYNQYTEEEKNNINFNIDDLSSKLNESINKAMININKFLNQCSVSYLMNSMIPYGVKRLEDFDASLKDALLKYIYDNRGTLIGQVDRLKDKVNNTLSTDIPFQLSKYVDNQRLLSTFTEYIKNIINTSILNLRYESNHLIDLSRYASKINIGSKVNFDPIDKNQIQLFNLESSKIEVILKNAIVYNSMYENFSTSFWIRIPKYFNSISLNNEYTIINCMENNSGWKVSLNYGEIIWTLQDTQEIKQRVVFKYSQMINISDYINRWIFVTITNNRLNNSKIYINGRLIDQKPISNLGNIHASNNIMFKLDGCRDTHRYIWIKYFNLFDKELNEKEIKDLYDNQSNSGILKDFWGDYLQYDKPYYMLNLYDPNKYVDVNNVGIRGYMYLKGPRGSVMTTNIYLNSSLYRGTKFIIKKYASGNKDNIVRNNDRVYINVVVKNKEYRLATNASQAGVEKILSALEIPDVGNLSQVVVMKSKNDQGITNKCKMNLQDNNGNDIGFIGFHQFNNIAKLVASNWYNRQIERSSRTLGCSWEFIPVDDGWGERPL

CC(C)C(CCN1C(=O)CCC1=O)C1CCOC(C)(C)C1 (configuration not stated)
inactive: [1] 3% | [2] 0.5% | [3] 0.7%

O=C1OC(=O)C2C1[C@@H]1CC[C@H]2O1 (some centres not stated)
inactive: [1] 1.3% | [2] 0.8% | [3] -0.9%

Nc1ccc(S(=O)(=O)NC(=O)c2ccccc2)cc1
inactive: [1] 1.2% | [2] 1.3% | [3] -2.7%

COC(=O)C1=C(C)NC(C)=C(C(=O)OC)C1c1ccccc1[N+](=O)[O-]
inactive: [1] 5.8% | [2] 2.2% | [3] 2%

Cc1ccc(S(=O)(=O)n2ccnc2)cc1C
inactive: [1] 1.4% | [2] -0.3% | [3] -1.7%

Cn1c(=O)oc2cc(S(=O)(=O)N3CCc4ccccc4C3)ccc21
inactive: [1] -0.9% | [2] -3% | [3] -3.5%

CN1CCN(CCCN2c3ccccc3Sc3ccc(Cl)cc32)CC1
inactive: [1] -3.9% | [2] -3.2% | [3] -10.3%

Cc1cccc(NC(=O)c2cc3ccccc3o2)c1
inactive: [1] 1.3% | [2] -0.4% | [3] -2.2%

O=c1ccc2ccccc2o1
inactive: [1] -3% | [2] -1.4% | [3] -1.4%

Cc1ccccc1C(=O)Nc1ccccc1C(=O)NCC(C)C
inactive: [1] -5.7% | [2] -0.4% | [3] 1.2%

C[N+]1(C2CCC3CCCC2C3O)CCCCC1 (configuration not stated)
inactive: [1] 1.7% | [2] 2.4% | [3] -3.7%

CCN(Cc1ccncc1)Cc1nc(Cc2ccccc2Cl)no1
inactive: [1] -4.4% | [2] -0.8% | [3] -2.6%

C=C(C)Cn1c(NCCOC)nc2c1c(=O)[nH]c(=O)n2C
inactive: [1] 0.2% | [2] -0.3% | [3] -5.2%

CC(C)=CC/C=C1\CCC(C(=O)O)C(C(=O)O)C1 (configuration not stated)
inactive: [1] -1.1% | [2] -1.6% | [3] -3.4%

CC(C)OC(=O)CC1C(=O)NCCN1C(=S)NC(=O)c1cccs1 (configuration not stated)
inactive: [1] 0.8% | [2] -1.7% | [3] -5.8%

CCN1/C(=C/C=C/C=C/c2sc3ccccc3[n+]2CC)Sc2ccccc21
inactive: [1] -1% | [2] 16.8% | [3] -36.6%

O=c1ccc2c(o1)/C(=C/C=C(Cl)Cl)CCC2
inactive: [1] -0.9% | [2] -0.6% | [3] -2%

Fc1ccc(-n2cc(CNCCc3ccccn3)c(-c3ccccc3Cl)n2)cc1
inactive: [1] -1.9% | [2] 1.1% | [3] 6.5%

COC(=O)c1cc(OC)c(OC)cc1NC(=O)Nc1ccc(OC)cc1OC
inactive: [1] -4% | [2] -0.8% | [3] 5.9%

CCn1cc(CN2N=C(C)CC2c2ccccc2)c(C)n1 (configuration not stated)
inactive: [1] -0.5% | [2] 0% | [3] -2.2%

CCOC(=O)Cn1c(C)cc(=O)c2ccccc21
inactive: [1] 6.3% | [2] 1.7% | [3] 9.6%

COC(=O)C1[C@H]2C(=O)N(Cc3cccs3)C[C@]23C=C[C@H]1O3 (some centres not stated)
inactive: [1] -0.5% | [2] -0.7% | [3] -4%

Cc1ccc2nc(C)c3c(c2c1)OC(C(C)(Cl)Br)C3 (configuration not stated)
inactive: [1] -0.4% | [2] -0.5% | [3] 3.2%

COc1ccc(-c2[nH]ncc2CN(CCO)Cc2cccs2)c(F)c1
inactive: [1] -1.2% | [2] 0.8% | [3] 5.8%

O=C(O)Cc1ccc(-c2ccccc2)cc1
inactive: [1] 0.5% | [2] -1.2% | [3] 0.5%

Cc1cccc(OCC(=O)Nc2ccc(C(=O)NCC(C)C)cc2)c1
inactive: [1] 4.2% | [2] 0.3% | [3] -4.3%

COc1ccccc1OCC(O)COC(N)=O (configuration not stated)
inactive: [1] -3.8% | [2] -1.3% | [3] -6.8%

O=C1C(O)CC2c3ccccc3CC3(CCCC3)N12 (configuration not stated)
inactive: [1] 2% | [2] -1.5% | [3] -6%

CCc1oc2ccccc2c1C(=O)c1cc(Br)c(O)c(Br)c1
inactive: [1] -6.8% | [2] -0.5% | [3] -0.4%

CNC[C@H](O)c1ccc(O)c(O)c1
inactive: [1] -2.9% | [2] -0.9% | [3] -4.8%

CCC(=O)Oc1ccc(/C(CC)=C(\CC)c2ccc(OC(=O)CC)cc2)cc1
inactive: [1] -2% | [2] 0.1% | [3] -0.2%

COc1ccc(C2=CC(=O)C=CC2=O)cc1
inactive: [1] -4.7% | [2] -1.3% | [3] -4.1%

COc1ccc(-c2cc3cc(OC)c(OC)cc3c(C)n2)cc1
inactive: [1] -3.3% | [2] 1.2% | [3] 4.5%

C[C@H](CCC(=O)O)[C@H]1CC[C@H]2[C@@H]3C(=O)C[C@@H]4CC(=O)CC[C@]4(C)[C@H]3CC(=O)[C@]12C
inactive: [1] -1.4% | [2] -0.5% | [3] -0.9%

O=C(N/N=C/c1ccc([N+](=O)[O-])o1)c1ccc(O)cc1
inactive: [1] 0.2% | [2] -3.9% | [3] -11.9%

COc1ccc(C2CNC(=O)C2)cc1OC1CCCC1 (configuration not stated)
inactive: [1] 7.8% | [2] -0.3% | [3] 1%

CC(/C=C1\SC(=O)N(CCCC(=O)O)C1=O)=C\c1ccccc1
inactive: [1] 3.5% | [2] 1.3% | [3] -5.6%

COc1ccc2nc(S(=O)Cc3ncc(C)c(OC)c3C)[nH]c2c1 (configuration not stated)
inactive: [1] 4.3% | [2] 1.7% | [3] 5%

Cc1nc(N)nc2c1CCCC2
inactive: [1] 2.4% | [2] 1.2% | [3] 4.9%

NS(=O)(=O)c1ccc(CNC(=O)c2cc(-c3ccccc3)nc3ccccc23)cc1
inactive: [1] 0.5% | [2] 0.4% | [3] -4.8%

COc1ccc2cc(CCC(C)=O)ccc2c1
inactive: [1] -2.3% | [2] 0.4% | [3] 6.3%

C=CCNc1nc2c(c(=O)n(C)c(=O)n2C)n1CC(=C)C
inactive: [1] 3.1% | [2] 0.5% | [3] -0.3%

Cc1[nH]c2ccccc2c1C(=O)CN1CCCC1
inactive: [1] 0.8% | [2] 0.2% | [3] -1.1%

CN1C(=O)C(O)(CC(=O)/C=C/C=C/c2ccccc2)c2ccccc21 (configuration not stated)
inactive: [1] -1.9% | [2] -0.3% | [3] -0.3%

CN1CCN(C2=Nc3cc(Cl)ccc3Nc3ccccc32)CC1
inactive: [1] -0.2% | [2] -0.4% | [3] -6.6%

C[C@@H]1C[C@H]2[C@@H]3C[C@H](F)C4=CC(=O)C=C[C@]4(C)[C@@]3(F)[C@@H](O)C[C@]2(C)[C@@]1(O)C(=O)CO
inactive: [1] 0.3% | [2] 0.4% | [3] 0.5%

O=C(Cc1ccccc1[N+](=O)[O-])NCCCN1CCOCC1
inactive: [1] -1.6% | [2] -0.1% | [3] 6.7%

Cc1ccc2c(c1)C1OCCC1C1N2C(=O)C2C(C(=O)O)C3C=CC21O3 (configuration not stated)
inactive: [1] -1.8% | [2] -0.8% | [3] 5.5%

COc1cc(C2C(C(=O)c3ccc(C)o3)=C(O)C(=O)N2Cc2cccnc2)ccc1O (configuration not stated)
inactive: [1] 1.8% | [2] -0.4% | [3] -0.1%

CCCCC(=O)O[C@]1(C(=O)CO)CC[C@H]2[C@@H]3CCC4=CC(=O)CC[C@]4(C)[C@H]3[C@@H](O)C[C@@]21C
inactive: [1] -3.5% | [2] -0.5% | [3] -2.1%

CCN(CC)C1=C(Cl)C(=O)C(Cl)C12OCCO2 (configuration not stated)
inactive: [1] 1% | [2] 0.6% | [3] -1%

Cc1ccc(/C=N/Nc2nc(C(C)(C)C)cs2)o1
inactive: [1] -1% | [2] -0.3% | [3] -6.6%

Cn1c(SCC(=O)c2ccccc2)nnc1-c1ccncc1
inactive: [1] 1.7% | [2] 0.4% | [3] 3.4%

Cc1nonc1CN(C)C(=O)c1ccc(OC2CCN(C(=O)c3cccnc3)CC2)cc1
inactive: [1] 3.6% | [2] 1.2% | [3] 10.7%

CCOc1ccc(NC(=O)N[C@@H](CCSC)C(=O)OC)cc1
inactive: [1] -0.6% | [2] -1.8% | [3] -4.6%

CCc1cccc(OC2OC(CO)C(O)C(O)C2NC(C)=O)c1 (configuration not stated)
inactive: [1] -0.7% | [2] -0.7% | [3] -4.6%

O=C(NC(=S)Nc1nc(-c2ccccc2)cs1)c1ccco1
inactive: [1] 4.3% | [2] -0.2% | [3] -0.3%

COc1ccc2[nH]cc(CCNC(=O)C3CCCNC3=O)c2c1 (configuration not stated)
inactive: [1] -3.2% | [2] -1.5% | [3] -5.3%

CC(=O)CCCCn1c(=O)c2c(ncn2C)n(C)c1=O
inactive: [1] -1.6% | [2] 0.1% | [3] -6.2%

COc1ccc(C2CC(c3ccc([N+](=O)[O-])cc3)=NN2C(=O)c2ccccc2)cc1OC (configuration not stated)
inactive: [1] 10.2% | [2] 7.9% | [3] 2.3%

COc1ccc(-c2nnc(-c3cc4c(ccc5ccccc54)oc3=O)o2)cc1
inactive: [1] -0.8% | [2] 0.4% | [3] -1.7%

C=CCn1c(SCC(=O)NC2CCCCC2)nc2ccccc2c1=O
inactive: [1] -0.1% | [2] -1.1% | [3] -3.5%

COc1ccc(OC(C)C(=O)Nc2ccc([N+](=O)[O-])cc2)cc1 (configuration not stated)
inactive: [1] 4% | [2] 1.9% | [3] -0.5%

CCN(CC)CCNc1ccc(CO)c2sc3ccccc3c(=O)c12
inactive: [1] 0.5% | [2] -0.5% | [3] -7%
